Laboratory results from the antibiotic and cytotoxicity screens of Wong et al. (2023).
The whole screen tested about 39,000 compounds, of which about 3,300 (8.5%) were called active. This is one part of a sample in which actives are shown more often than they occur.

Test system: HepG2
Assay: cytotoxicity call (relative viability < 0.9)
Conditions: 10 µM

| Structure (SMILES) | cytotoxicity call |
| --- | --- |
| C[C@H]1CCCCO[C@@H](CN(C)C(=O)Nc2cccc3ccccc23)[C@@H](C)CN([C@@H](C)CO)C(=O)c2cc(NS(=O)(=O)c3ccccc3)ccc2O1 | inactive |
| Cc1cc(C(=O)O)sc1[C@@H](N)C(=O)O | inactive |
| C[C@H](CO)N1C[C@H](C)[C@@H](CN(C)Cc2ccc(C(F)(F)F)cc2)OCCCC[C@H](C)Oc2ccc(NC(=O)Nc3ccc(F)cc3)cc2C1=O | inactive |
| COC(=O)c1cccnc1 | inactive |
| O=[N+]([O-])c1ccc(Oc2ccc(-c3ccccc3)cc2)cc1 | active |
| O=C(C[C@@H]1C[C@H]2c3cc(NC(=O)NC4CCCC4)ccc3O[C@H]2[C@@H](CO)O1)NCc1ccc2c(c1)OCO2 | inactive |
| C[C@H](CO)N1C[C@H](C)[C@H](CN(C)Cc2ccc(C(=O)Nc3ccccc3N)cc2)Oc2ccc(NC(=O)NC3CCCCC3)cc2CC1=O | inactive |
| C#C[C@@]1(O)[C@@H](CO)O[C@@H](n2ccc(N)nc2=O)[C@@H]1O | active |
| C[C@H]1CCCCO[C@@H](CN(C)CC2CCCCC2)[C@@H](C)CN([C@@H](C)CO)C(=O)c2cc(NC(=O)Cc3ccccc3)ccc2O1 | active |
| COc1ccc(NC(=O)N(C)C[C@H]2OCCCC[C@@H](C)Oc3ccc(NS(=O)(=O)c4ccccc4)cc3C(=O)N([C@@H](C)CO)C[C@H]2C)cc1 | inactive |
| C[C@@H]1CN([C@@H](C)CO)C(=O)Cc2cc(NC(=O)C3CC3)ccc2O[C@H]1CN(C)C(=O)Nc1ccc2c(c1)OCO2 | inactive |
| COc1ccc(S(=O)(=O)N(C)C[C@H]2Oc3c(NS(C)(=O)=O)cccc3C(=O)N([C@@H](C)CO)C[C@H]2C)cc1 | inactive |
| CN(C)CC(=O)N1CC2(C1)[C@H](c1ccccc1)[C@H](CO)N2S(C)(=O)=O | inactive |
| C[C@@H]1CCCCO[C@@H](CN(C)Cc2ccc(Cl)c(Cl)c2)[C@@H](C)CN([C@H](C)CO)C(=O)c2cc(NC(=O)Cc3ccccc3)ccc2O1 | active |
| C[C@@H]1CCCCO[C@@H](CN(C)C(=O)Nc2cccc3ccccc23)[C@H](C)CN([C@H](C)CO)C(=O)c2cc(NS(=O)(=O)c3ccc(Cl)cc3)ccc2O1 | active |
| C[C@@H]1CN([C@@H](C)CO)C(=O)c2cc(NC(=O)Nc3ccc4c(c3)OCO4)ccc2O[C@@H]1CN(C)Cc1ccc(C(F)(F)F)cc1 | inactive |
| C[C@H]1CN([C@@H](C)CO)C(=O)c2cccc(NC(=O)Nc3ccc4c(c3)OCO4)c2O[C@@H]1CN(C)S(C)(=O)=O | inactive |
| CO[C@@H]1[C@@H](O[C@@H]2O[C@H](C)[C@@H](O[C@H]3C[C@@](C)(O)[C@@H](OC(=O)CC(C)C)[C@H](C)O3)[C@H](N(C)C)[C@H]2O)[C@@H](CC=O)C[C@@H](C)[C@@H](O)/C=C/C=C/CC(C)OC(=O)C[C@H]1OC(C)=O (some centres undefined) | active |
| CC(C)(C)[S@@](=O)N1Cc2cc(C(=O)N3CCCCC3)nc(-c3cccc(-c4ccccc4F)c3)c2[C@H]1CCO | inactive |
| C[C@@H]1CN([C@H](C)CO)S(=O)(=O)c2ccc(C#Cc3ccc(F)cc3)cc2O[C@@H]1CN(C)S(C)(=O)=O | inactive |
| C[C@@H]1CN([C@@H](C)CO)C(=O)Cc2cc(NC(=O)Nc3ccc(C(F)(F)F)cc3)ccc2O[C@H]1CN(C)C(=O)NC1CCCCC1 | inactive |
| C[C@@H]1CCCCO[C@@H](CN(C)C(=O)Nc2cccc3ccccc23)[C@H](C)CN([C@@H](C)CO)C(=O)c2cc(NS(=O)(=O)c3cn(C)cn3)ccc2O1 | inactive |
| CN1CCc2nc(C(=O)N[C@@H]3C[C@@H](C(=O)N(C)C)CC[C@@H]3NC(=O)C(=O)Nc3ccc(Cl)cn3)sc2C1 | inactive |
| C[C@@H]1CN([C@H](C)CO)C(=O)c2cccc(NC(=O)c3cnccn3)c2O[C@@H]1CN(C)S(=O)(=O)c1ccc(Cl)cc1 | inactive |
| Cc1ccc(S(=O)(=O)Nc2ccc3c(c2)CC(=O)N([C@H](C)CO)C[C@H](C)[C@H](CN(C)Cc2ccc(Cl)c(Cl)c2)O3)cc1 | active |

| Structure (SMILES) | cytotoxicity call |
| --- | --- |
| COc1ccc([C@@H]([C@H](Cc2ccccc2)OC(C)=O)N2C[C@@H]3C(=NO[C@H]3[C@@H](OC(C)=O)c3ccccc3)[C@@H]2Cc2ccccc2)cc1 | inactive |
| C[C@H](CO)N1C[C@H](C)[C@@H](CN(C)S(=O)(=O)c2ccc3ccccc3c2)OCc2cnnn2CCCC1=O | inactive |
| C[C@@H]1CN([C@H](C)CO)C(=O)c2cccc(NC(=O)Nc3cccc4ccccc34)c2O[C@@H]1CN(C)C(=O)NC1CCCCC1 | inactive |
| COc1ccc(NC(=O)N(C)C[C@H]2OCCCC[C@H](C)Oc3ccc(NC(=O)CCC(F)(F)F)cc3C(=O)N([C@@H](C)CO)C[C@@H]2C)cc1 | inactive |
| COc1cccc(S(=O)(=O)Nc2ccc3c(c2)[C@H]2C[C@@H](CC(=O)NC4CCCCC4)O[C@@H](CO)[C@H]2O3)c1 | inactive |
| C[C@@H]1CN([C@@H](C)CO)C(=O)c2cc(NC(=O)Nc3ccc(C(F)(F)F)cc3)ccc2O[C@@H]1CN(C)C(=O)Nc1ccccc1 | inactive |
| CC(C)NC(=O)Nc1ccc2c(c1)CC(=O)N([C@@H](C)CO)C[C@@H](C)[C@@H](CN(C)S(=O)(=O)c1ccc(Cl)cc1)O2 | inactive |
| C[C@H]1COC(=O)[C@@H](Cc2ccc(F)cc2)CCC=CC[C@@H](CC(=O)N[C@H](CO)Cc2ccccc2)C(=O)N1 | inactive |
| C=CC1=C(C(=O)O)N2C(=O)[C@@H](NC(=O)/C(=N\OCC(=O)O)c3csc(N)n3)[C@H]2SC1 | inactive |
| Cc1ccc(S(=O)(=O)N(C)C[C@H]2OCCCC[C@H](C)Oc3ccc(NS(=O)(=O)c4ccc(F)cc4)cc3C(=O)N([C@H](C)CO)C[C@H]2C)cc1 | inactive |
| COc1ccc(S(=O)(=O)N2C[C@@H](O)COC[C@@H]3O[C@H](CC(=O)NCCCN(C)C)CC[C@H]32)cc1 | inactive |
| C[C@@H]1CN([C@@H](C)CO)C(=O)Cc2cc(NC(=O)NC3CCCCC3)ccc2O[C@H]1CN(C)Cc1ccc(Oc2ccccc2)cc1 | inactive |
| C[C@H](CO)N1C[C@H](C)[C@@H](CN(C)CC2CCCCC2)OCCCC[C@H](C)Oc2ccc(NC(=O)C3CCCCC3)cc2C1=O | inactive |
| C#CC1(OC(C)=O)CCC2C3CCC4=CC(=NO)CCC4C3CCC21CC (centres undefined) | active |
| Cc1ccc(S(=O)(=O)N(C)C[C@@H]2Oc3ccc(NS(=O)(=O)c4ccccc4)cc3CC(=O)N([C@H](C)CO)C[C@H]2C)cc1 | inactive |
| COc1ccc(S(=O)(=O)N(C)C[C@@H]2Oc3ccc(NC(=O)Nc4cccc5ccccc45)cc3C(=O)N([C@H](C)CO)C[C@@H]2C)cc1 | inactive |
| COc1ccc(NC(=O)Nc2ccc3c(c2)CC(=O)N([C@@H](C)CO)C[C@H](C)[C@@H](CN(C)CC2CCCCC2)O3)cc1 | inactive |
| C[C@@H]1CN([C@@H](C)CO)S(=O)(=O)c2ccc(C#Cc3ccc(F)cc3)cc2O[C@H]1CN(C)C(=O)CN(C)C | inactive |
| C[C@@H]1CCCCO[C@H](CN(C)Cc2ccc3c(c2)OCO3)[C@@H](C)CN([C@H](C)CO)C(=O)c2cc(NC(=O)Cc3ccccc3)ccc2O1 | inactive |
| COc1ccc(S(=O)(=O)N(C)C[C@H]2Oc3cc(-c4ccccc4OC)ccc3S(=O)(=O)N([C@H](C)CO)C[C@@H]2C)cc1 | inactive |
| COc1cccc(-c2ccc3c(c2)O[C@@H](CN(C)C(=O)C2CC2)[C@@H](C)CN([C@@H](C)CO)S3(=O)=O)c1 | inactive |
| CC(N)(Cc1ccc(O)c(O)c1)C(=O)O (centres undefined) [listing 2 of 2 here] | inactive |
| COC(=O)c1cn(-c2cccc(N)c2)nn1 | inactive |
| N[C@@H](CCO)c1cccc(Cl)c1 | inactive |
| C[C@@H]1CN([C@@H](C)CO)C(=O)c2cc(NC(=O)CCCN(C)C)ccc2O[C@H]1CN(C)C(=O)Nc1ccc2c(c1)OCO2 | inactive |

| Structure (SMILES) | cytotoxicity call |
| --- | --- |
| C[C@H]1CCCCO[C@@H](CN(C)C(=O)Nc2ccc(C(F)(F)F)cc2)[C@@H](C)CN([C@@H](C)CO)C(=O)c2cc(NC(=O)CCC(F)(F)F)ccc2O1 | inactive |
| C[C@H](CO)N1C[C@H](C)[C@H](CN(C)Cc2ccc(C(F)(F)F)cc2)Oc2ccc(NC(=O)Nc3ccccc3)cc2CC1=O | inactive |
| Nc1nnc(C(=O)N2CCCCC2)[nH]1 | inactive |
| C[C@H]1CCCCO[C@@H](CN(C)C(=O)CCC(F)(F)F)[C@@H](C)CN([C@@H](C)CO)C(=O)c2cc(NS(=O)(=O)c3ccc(F)cc3)ccc2O1 | inactive |
| C[C@H]1CN([C@@H](C)CO)C(=O)Cc2cc(NC(=O)Cn3cnnn3)ccc2O[C@H]1CN(C)Cc1ccc(C(=O)O)cc1 | inactive |
| O=C(Cc1nn[nH]n1)NS(=O)(=O)c1ccccc1 | inactive |
| CCCCCOc1ccc(-c2ccc(-c3ccc(C(=O)N[C@H]4C[C@@H](O)[C@@H](O)NC(=O)[C@@H]5[C@@H](O)[C@@H](C)CN5C(=O)[C@H]([C@@H](C)O)NC(=O)[C@H]([C@H](O)[C@@H](O)c5ccc(O)cc5)NC(=O)[C@@H]5C[C@@H](O)CN5C(=O)[C@H]([C@@H](C)O)NC4=O)cc3)cc2)cc1 | active |
| C[C@@H]1CN([C@@H](C)CO)C(=O)c2cc(NC(=O)Nc3ccccc3)ccc2O[C@@H](C)CCCCO[C@H]1CN(C)Cc1ccccc1 | inactive |
| C[C@@H]1CN([C@@H](C)CO)C(=O)c2cc(C#CC3(O)CCCC3)cnc2O[C@@H]1CN(C)C(=O)Cc1cccnc1 | inactive |
| C[C@@H]1CN([C@H](C)CO)C(=O)c2cccc(NC(=O)Nc3ccc(F)cc3)c2O[C@H]1CN(C)C(=O)Nc1ccc(C(F)(F)F)cc1 | inactive |
| Nn1c(CO)nc2ccccc21 | inactive |
| C[C@H]1CCCCO[C@@H](CN(C)S(=O)(=O)c2ccccc2)[C@@H](C)CN([C@@H](C)CO)C(=O)c2cc(NC(=O)NC3CCCCC3)ccc2O1 | inactive |
| C[C@@H]1CN([C@@H](C)CO)C(=O)c2cccc(NC(=O)c3ccncc3)c2O[C@H]1CN(C)Cc1ccc(Oc2ccccc2)cc1 | inactive |
| COc1ccc(CN(C)C[C@H]2OCCCC[C@@H](C)Oc3ccc(NC(=O)Nc4ccc(F)cc4)cc3C(=O)N([C@@H](C)CO)C[C@@H]2C)cc1 | active |
| CC(N)(Cc1ccc(O)c(O)c1)C(=O)O (centres undefined) [listing 1 of 2 here] | active |
| C[C@@H]1CN([C@H](C)CO)C(=O)c2cc(NS(=O)(=O)c3ccc(Cl)cc3)ccc2O[C@@H](C)CCCCO[C@@H]1CN(C)CC1CCCCC1 | active |
| Cc1ccc(S(=O)(=O)Nc2ccc3c(c2)C(=O)N([C@@H](C)CO)C[C@H](C)[C@@H](CN(C)C(=O)Cc2ccccc2)OCCCC[C@H](C)O3)cc1 | inactive |
| C[C@@H]1CN([C@H](C)CO)C(=O)c2cc(NC(=O)c3ccccc3)ccc2O[C@@H](C)CCCCO[C@H]1CN(C)S(=O)(=O)c1cccs1 | active |
| COc1ccc(C(=O)NCC#N)cc1 | inactive |
| COCC#Cc1cnc2c(c1)C(=O)N([C@@H](C)CO)C[C@@H](C)[C@H](CN(C)C(=O)Nc1cc(F)ccc1F)O2 | inactive |
| COc1ccc(CN(C)C[C@H]2OCCCC[C@@H](C)Oc3ccc(NC(=O)NC4CCCCC4)cc3C(=O)N([C@H](C)CO)C[C@H]2C)cc1 | active |
| C[C@@H]1CCCCO[C@@H](CN(C)S(=O)(=O)c2ccc(Cl)cc2)[C@@H](C)CN([C@H](C)CO)C(=O)c2cc(NC(=O)c3ccncc3)ccc2O1 | inactive |
| C[C@@H]1CCCCO[C@H](CN(C)C(=O)Cc2ccccc2)[C@@H](C)CN([C@@H](C)CO)C(=O)c2cc(NC(=O)Nc3ccc(F)cc3)ccc2O1 | inactive |
| C[C@@H]1CN([C@H](C)CO)C(=O)c2cccc(NS(=O)(=O)c3ccccc3)c2O[C@@H]1CN(C)S(=O)(=O)c1cccs1 | inactive |
